High-throughput results as filed in PubChem.
Luc counter – Kinase-Glo luciferase inhibition (counter-screen). Kinase-Glo luciferase, ATP luminescence, 8 min. Potency, µM (top dose mostly 38.3 µM), hits mostly inhibitors. actives 0.28% (n = 200,000); note: nearly all actives have a fitted effect of over 60% in size
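Light output from Kinase-Glo luciferase with luciferin and 10 uM ATP in 50 mM imidazole pH 7.2, KCl, MgCl2, Tween 20, BSA; compound pin-delivered, 8-min ambient incubation, then luminescence read.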
ELG1 genotoxic – inducers of genotoxicity in HEK293T ELG1-luciferase cells; Potency, µM (top dose mostly 46 µM), usual class: activators; HEK293T ELG1-luciferase reporter, luminescence, 16 h; actives 1.3% (n = 330,000); note: nearly all actives have a fitted effect of over 60% in size
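HEK293T cells expressing luciferase-tagged ELG1 were treated with compound or DMSO for 16 hr at 37°C. Luciferase activity was then read after 30 min with ONE-Glo at room temperature; rising signal flags genetic stress.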
NPC1 prom act – NPC1 promoter activation. Huh7 NPC1 promoter luciferase reporter, 24 h. Potency, µM (series often up to 9.22 µM), hits mostly activators. actives 2.4% (n = 320,000); note: nearly all actives have a fitted effect of over 60% in size
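Compounds in DMSO were transferred onto Huh7 NPC1-luciferase reporter cells pre-incubated 2 h; after 24 h at 37 °C, Amplite reagent was dispensed and luminescence recorded 10 min later.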
SMN2 splice enh – enhancers of SMN2 splice variant expression; Potency, µM (highest dose often 46.1 µM), actives largely listed as activators; HEK293 SMN2-luciferase splicing reporter, luminescence, 30-36 h; AID 1458; actives 2.8% (n = 210,000); note: nearly all actives have a fitted effect of over 55% in size
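HEK293 cells carry an SMN2 […]–luciferase reporter in which exon 7 inclusion puts luciferase in frame. Cells were plated 10-12 h before compound addition, then incubated 30-36 h at 37C. ONE-Glo luminescence was read; sodium butyrate at 4.5 mM final served as control.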
Rab9 prom act – activates the Rab9 promoter | Huh7 Rab9 promoter-luciferase reporter, luminescence, 24 h | Potency, µM (titrated, usually from 9.22 µM), hits mostly activators | actives 2.8% (n = 320,000); note: nearly all actives have a fitted effect of over 60% in size
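Huh7 cells stably carrying a Rab9 promoter-luciferase reporter, 1500 cells per well in OP-MEM I with 10% FBS, treated with compound 24 hours at 37C. Luciferase activity read by luminescence after 10 minutes with Amplite reagent.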
FLuc modulator – inhibits or activates purified firefly luciferase, miR-21 counter-screen; AID 588342; purified FLuc, Km substrates, luminescence inhibition; P08659; actives 6.9% (n = 360,000); Potency, µM (titrated, usually from 57.5 µM), hits mostly inhibitors; note: nearly all actives have a fitted effect of over 55% in size
Target sequence (P08659 whole entry, looked up): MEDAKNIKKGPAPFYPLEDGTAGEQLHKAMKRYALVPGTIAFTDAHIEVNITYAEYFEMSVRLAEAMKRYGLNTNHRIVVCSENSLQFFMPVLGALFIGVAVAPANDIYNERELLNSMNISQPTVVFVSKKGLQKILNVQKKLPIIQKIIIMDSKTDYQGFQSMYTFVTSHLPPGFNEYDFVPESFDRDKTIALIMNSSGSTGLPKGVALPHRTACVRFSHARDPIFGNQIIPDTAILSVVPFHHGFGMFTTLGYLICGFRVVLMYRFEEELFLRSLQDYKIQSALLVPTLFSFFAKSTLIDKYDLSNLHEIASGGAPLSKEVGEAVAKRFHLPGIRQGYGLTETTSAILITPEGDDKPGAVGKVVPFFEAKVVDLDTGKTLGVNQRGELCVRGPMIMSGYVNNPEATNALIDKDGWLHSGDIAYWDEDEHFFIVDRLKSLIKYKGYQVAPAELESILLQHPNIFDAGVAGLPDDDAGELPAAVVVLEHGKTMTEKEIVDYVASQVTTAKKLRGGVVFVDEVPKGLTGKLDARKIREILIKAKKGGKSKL
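Purified P. pyralis luciferase (10nM final) with 10uM D-luciferin and 10uM ATP (Km levels) in 50mM Tris acetate pH 7.5, 10mM Mg acetate, 0.01% Tween-20, 0.05% BSA; qHTS 6-point titration, ~60 µM downward; luminescence read.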
A number is an active result; i = inactive; ? = inconclusive; nt = no result shown; [ ] = remark or other dose. Only some compounds are listed: those with a hit (about 7.5% of all), similar ones and a draw of the others. Calls come from the whole dose curve; as a rule, active = well fitted curve in the direction sought with a large enough effect; inconclusive = small, poorly fitted or top-dose-only effect, or another doubt; inactive = no such curve, though single readings can be large; an effect the other way counts as inactive or inconclusive.

SMILES	Luc counter	ELG1 genotoxic	NPC1 prom act	SMN2 splice enh	Rab9 prom act	FLuc modulator
COc1ccccc1NC(=O)CSc1ccc(-c2ccccn2)nn1	nt	?	i	nt	i	i
CC(C)c1nnc(NC(=O)c2sc3ccccc3c2Cl)s1	i	i	3.16µM	?	?	4.78µM
COc1ccc(/C=N/c2c(-c3ccc(OC)cc3)nc3n2CCS3)cc1	i	i	i	i	i	1.9µM
Cc1ccc(Oc2ccc3c(c2)C(=O)N(c2ccc(S(=O)(=O)Nc4nccs4)cc2)C3=O)cc1	i	i	i	i	i	19µM
O=C(N/N=C/c1ccc([N+](=O)[O-])o1)c1ccc2c(c1)OCO2	nt	i	i	nt	i	?
CCOC(=O)C1CCN(C(=O)c2ccc3c(c2)sc2nc(-c4ccccc4)cn23)CC1	nt	nt	nt	nt	nt	i
Cc1cc(C)c2nc3s/c(=C/c4ccccc4)c(=O)n3c2c1	i	i	?	i	1.3µM	?
COc1ccccc1-c1cc(C(=O)Nc2ccccc2C(F)(F)F)no1	nt	nt	nt	i	nt	i
Cc1ccc(/C=N/NC(=O)c2cccs2)o1	i	i	i	i	i	17µM
NS(=O)(=O)c1cccc(NC(=O)Nc2ccc(Cl)cc2)c1	nt	i	i	nt	i	7.6µM
Cc1cc(C=O)c(C)n1-c1cccc(C(=O)O)c1	i	i	i	nt	i	i
CCCC[C@]12Cc3ccccc3C(O1)c1c(c3ccccc3oc1=O)O2	nt	nt	i[1.84 µM]	nt	i[1.84 µM]	i[11.5 µM]
CCCC(=O)c1ccc(N2CCOCC2)c(F)c1	i	i	?	i	i	?
O=C1NC(=O)/C(=C/c2ccc3c(c2)OC(F)(F)O3)S1	nt	nt	8.2µM	nt	?	nt
COc1ccc(CNC(=O)CSc2nnc3c(n2)[nH]c2ccc(OC)cc23)cc1	nt	i	i	nt	i	i
COc1ccc(CNC(=O)COC(=O)CCCOc2ccc(Cl)cc2Cl)cc1OC	i	i	i	i	i	17µM
C=CCn1c(COc2ccccc2)nnc1SCC(=O)Nc1ccc2c(c1)OCCO2	i	i	i	i	i	i
COc1ccc(C(=O)Nc2ccc3cn[nH]c3c2)c(OC)c1	i	?	?	13µM	?	6µM
CC(=O)Oc1ccc(/C=N/NC(=S)Nc2ccccc2)cc1	i	9.2µM	3.16µM	11.2µM	3.98µM	?
Cc1ccc(C)c(OCCC(=O)OCC(=O)NCc2ccc(F)cc2)c1	nt	i	i	nt	i	i
CCOC(=O)c1ccc2c(c1)nc(-c1ccccn1)n2CC	nt	?	?	nt	3.5µM	1.5µM
Cc1c(C(=O)OCc2ccc(F)cc2)sc2nc3n(c(=O)c12)CCC3	nt	i	i	nt	i	15µM
Cc1ccc2nc(NC(=O)COC(=O)c3ccc(Br)o3)sc2c1	i	i	?	i	?	27µM
O=C1c2cccc3cccc(c23)C(=O)N1CC1CCN(CC(O)COc2ccc3ccccc3c2)CC1 (stereo not drawn)	i	i	?	i	i	12µM
COC(=O)c1ccc(N/C=C/C(=O)c2ccc(OC)c(OC)c2)cc1	i	?	i	i	i	i
SMILES	Luc counter	ELG1 genotoxic	NPC1 prom act	SMN2 splice enh	Rab9 prom act	FLuc modulator
CCCCC1=CC2=C(OC(C)=O)C(=O)C(C)(OC(=O)CCC(=O)OC)C(=O)C2=CO1 (stereo not drawn)	i	nt	nt	i	nt	nt
O=C(Nc1cccc(NC(=O)c2ccco2)c1)c1cccc(Br)c1	nt	i	i	nt	i	?
CC(C)c1ccc(NC(=O)CN2C(=O)COc3ccc(S(=O)(=O)N4CCOCC4)cc32)cc1	nt	i	i	nt	i	i
Nc1ncnc2c1nc(Sc1ccc(Cl)cc1)n2[C@H]1OC2COP(=O)(O)O[C@@H]2C1O (stereo partly drawn)	nt	nt	i	nt	i	nt
N#Cc1c2c(c(-c3ccccc3Cl)[nH]c1=S)CCCC2	i	i	i	i	i	i
COc1c(OC(C)=O)ccc(/C=C/c2ccc3cccc(OCc4ccccc4)c3n2)c1[N+](=O)[O-]	i	i	?	i[1.84 µM]	?	1.5µM
CC(=O)Nc1cccc(/C(C)=N/NC(=O)c2ccc(Cl)cc2Cl)c1	i	i	i	i	i	19µM
Cc1ccccc1NC(=O)c1ccc(OCC(=O)Nc2ccccc2F)cc1	i	i	i	i	i	i
Cn1nnnc1SCC(=O)c1ccc2c(c1)OCCO2	i	i	i	nt	?	?
Oc1ccc2ccccc2c1CNc1ccc(Br)cc1	nt	i	i	nt	i	i
CCOC(=O)C1CCCN(C(=O)c2cn(C)c3ccc(S(=O)(=O)N4CCCC4)cc3c2=O)C1 (stereo not drawn)	i	i	i	11.2µM	i	i
CC(C)c1ccc(/C=C/C2=NNC(=O)CC2)cc1	i	?	i	10µM	?	5.4µM
COC(=O)C1(C(=O)OC)C/C=C\Cc2ccccc2[C@@H]1C[N+](=O)[O-]	i	nt	nt	i	nt	nt
Cc1ccc(O)c(N/C=C/C(=O)c2ccc(F)cc2)c1	nt	20.6µM	i	nt	i	2.39µM
CC1CCc2sc(C(=O)NC3CCCCC3)cc2C1 (stereo not drawn)	nt	?	1.78µM	nt	3.55µM	?
O=C(CC(c1ccccc1)c1ccccc1)Nc1ccc(C(=O)O)cc1	nt	i	i	nt	i	i
CC1CCc2c(nc3sc4c(c3c2N)CCCC4)C1 (stereo not drawn)	i	i	?	?	?	4.8µM
Cc1ccc(-c2cc(-c3c(C)nn(C)c(=O)c3N)[nH]n2)cc1	nt	i	i	nt	i	?
C/C(=N\NC(=O)c1csc(C)c1C)c1ccco1	?	6.51µM	3.98µM	11.2µM	2.24µM	7.57µM
O=C(Nc1ccc(-c2n[nH]c(=S)o2)cc1)c1ccccc1	nt	i	i	nt	i	8.5µM
CC(C)c1ccc(NC(=S)NNC(=O)c2cccnc2)cc1	i	i	i	i	i	10.7µM
O=C(N/N=C/c1sc2ccccc2c1O)c1cccc2ccccc12	i	i	i	i	i	17µM
Cc1ccc(OCC(=O)N2CCCCCC2)c(C)c1	i	?	i	7.1µM	i	i
O=C(CCCN1C(=O)/C(=C/c2ccccc2Cl)SC1=S)Nc1cccnc1	nt	i	i	nt	i	13µM
Cc1ccccc1NC(=O)Cc1nc(COC(=O)c2ccc(O)cc2O)cs1	nt	i	i	nt	i	?
Clc1cccc(N/N=C/c2ccc(N3CCOCC3)cc2)c1	i	i	?	?	?	13.5µM
Oc1ccc(/C=N/Nc2cccc3cccnc23)c(O)c1	i	6.5µM	i	13µM	3.2µM	4.8µM
